In paper PMC9838217, “Structure of SALL4 zinc finger domain reveals link between AT-rich DNA binding and Okihiro syndrome” one finds binding signal data, which are given here for 42 sequences.

Numbering of substitutions follows the chain as printed.

What all share (assay): HT-SELEX; high values mean tight binding
Common to all, as to conditions: protein: recombinant; vector His6-GST; dsDNA, one strand shown

The target of assay [1] is T1, SALL4 ZFC4 WT (HT-SELEX) (Mus musculus, UniProt Q8BX22 870-940).
T1 sequence: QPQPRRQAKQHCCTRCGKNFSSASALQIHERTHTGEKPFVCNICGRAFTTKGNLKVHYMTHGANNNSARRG
In short, it runs like this: (§1)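 Binding signal is expressed as fold change in each canonical k-mer's read fraction over the initial random library. To obtain it, 1 µg of purified recombinant mouse SALL4 zinc finger cluster 4 (residues 870–940) was incubated for 10 min at room temperature with library DNA (1.5 µg first cycle, 200 ng later cycles) in 100 µl of 10 mM Tris–HCl pH 7.5, 50 mM NaCl, poly(dI-dC) and DTT. Ni2+ bead-captured complexes went through washing, PCR amplification and reselection for up to 6 cycles, in triplicate, before MiSeq sequencing and scanning for 6-mers.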

The target in assay [2] is T2, SALL4 ZFC4 R900W (HT-SELEX) (Mus musculus, UniProt Q8BX22 870-940, R900W).
T2 sequence: T1 sequence with R31W
Put shortly:
as §1

Assay [3] addresses T3, SALL4 ZFC4 G921D (HT-SELEX) (Mus musculus, UniProt Q8BX22 870-940, G921D).
T3 sequence: T1 sequence with G52D
In short, it runs like this: as §1

On to ATTTGC, for which the binding signal in assay [1] stood at 0.914 ± 0.0535 fold-change vs cycle 0; in assay [2], 0.9 ± 0.0391 fold-change vs cycle 0; in assay [3] it was 0.981 ± 0.0312 fold-change vs cycle 0.
In the case of CCAGGA, the binding signal came out at 0.465 ± 0.017 fold-change vs cycle 0 in assay [1], 0.546 ± 0.0174 fold-change vs cycle 0 in assay [2] and 0.63 ± 0.0152 fold-change vs cycle 0 in assay [3].
Take ACATAG: the binding signal in assay [1] is 1.3 ± 0.0172 fold-change vs cycle 0; in assay [2], 1.35 ± 0.0801 fold-change vs cycle 0; in assay [3] it was 1.34 ± 0.0894 fold-change vs cycle 0.
On the same counts, the results for GCATGA are 0.7 ± 0.0187 fold-change vs cycle 0, 0.753 ± 0.0226 fold-change vs cycle 0 and 0.824 ± 0.0395 fold-change vs cycle 0.
With AGCCTC, the binding signal in assay [1] stood at 0.316 ± 0.0162 fold-change vs cycle 0; in assay [2], 0.401 ± 0.0165 fold-change vs cycle 0; in assay [3], 0.536 ± 0.0409 fold-change vs cycle 0.
On to TGTCAA, for which the binding signal in assay [1] worked out at 1.12 ± 0.0378 fold-change vs cycle 0; in assay [2], 1.266 ± 0.01 fold-change vs cycle 0; in assay [3], 1.26 ± 0.0283 fold-change vs cycle 0.
For the sequence CCAAAG, the binding signal in assay [1] was determined as 0.69 ± 0.0265 fold-change vs cycle 0; in assay [2] it was 0.801 ± 0.0292 fold-change vs cycle 0; in assay [3], 0.848 ± 0.0204 fold-change vs cycle 0.
Consider AAAATC, for which the binding signal in assay [1] was determined as 1.66 ± 0.102 fold-change vs cycle 0; in assay [2] it was 1.58 ± 0.0564 fold-change vs cycle 0; in assay [3], 1.53 ± 0.0679 fold-change vs cycle 0.
On to ATACGG, for which the binding signal in assay [1] was determined as 0.67 ± 0.0205 fold-change vs cycle 0; in assay [2], 0.767 ± 0.0197 fold-change vs cycle 0; in assay [3] it was 0.808 ± 0.0319 fold-change vs cycle 0.
On the same counts, the results for GCGTAA are 0.494 ± 0.0275 fold-change vs cycle 0, 0.556 ± 0.0061 fold-change vs cycle 0 and 0.651 ± 0.033 fold-change vs cycle 0.
On the same counts, the results for ACCTAA are 1.36 ± 0.0814 fold-change vs cycle 0, 1.46 ± 0.0702 fold-change vs cycle 0 and 1.37 ± 0.0509 fold-change vs cycle 0.
Consider ACATGC, for which the binding signal was 0.613 ± 0.0259 fold-change vs cycle 0 in assay [1], 0.7108 ± 0.0052 fold-change vs cycle 0 in assay [2] and 0.774 ± 0.017 fold-change vs cycle 0 in assay [3].
On to ATAAAA, for which the values for the binding signal in assay [1], in assay [2] and in assay [3] were 3.85 ± 0.323 fold-change vs cycle 0, 2.43 ± 0.199 fold-change vs cycle 0 and 2.07 ± 0.279 fold-change vs cycle 0, respectively.
On the same counts, the results for AACCCG are 0.371 ± 0.0321 fold-change vs cycle 0, 0.432 ± 0.0178 fold-change vs cycle 0 and 0.538 ± 0.0569 fold-change vs cycle 0.
The matching figures for TAAATA: 3.77 ± 0.207 fold-change vs cycle 0, 2.47 ± 0.107 fold-change vs cycle 0 and 2.11 ± 0.184 fold-change vs cycle 0.
The matching figures for CAAGTC: 0.742 ± 0.0124 fold-change vs cycle 0, 0.878 ± 0.025 fold-change vs cycle 0 and 0.942 ± 0.0196 fold-change vs cycle 0.
Regarding ATATAA, the binding signal in assay [1] turned out to be 4.98 ± 0.592 fold-change vs cycle 0; in assay [2] it was 2.65 ± 0.229 fold-change vs cycle 0; in assay [3], 2.24 ± 0.302 fold-change vs cycle 0.
The matching figures for AACATC: 1.26 ± 0.068 fold-change vs cycle 0, 1.37 ± 0.098 fold-change vs cycle 0 and 1.34 ± 0.101 fold-change vs cycle 0.
On the same counts, the results for ACCAGG are 0.477 ± 0.0177 fold-change vs cycle 0, 0.564 ± 0.0161 fold-change vs cycle 0 and 0.658 ± 0.055 fold-change vs cycle 0.
On the same counts, the results for CTAACA are 1.32 ± 0.0481 fold-change vs cycle 0, 1.48 ± 0.0428 fold-change vs cycle 0 and 1.41 ± 0.0893 fold-change vs cycle 0.
As for TCGACA, the binding signal amounted to 0.525 ± 0.0359 fold-change vs cycle 0 in assay [1], 0.609 ± 0.0106 fold-change vs cycle 0 in assay [2] and 0.731 ± 0.0296 fold-change vs cycle 0 in assay [3].
Regarding CAATAC, the results for the binding signal in assay [1], in assay [2] and in assay [3] were 1.22 ± 0.0144 fold-change vs cycle 0, 1.3 ± 0.0388 fold-change vs cycle 0 and 1.29 ± 0.0522 fold-change vs cycle 0, respectively.
Regarding AGGTGG, the binding signal in assay [1] worked out at 0.487 ± 0.0135 fold-change vs cycle 0; in assay [2], 0.556 ± 0.0106 fold-change vs cycle 0; in assay [3] it was 0.647 ± 0.0454 fold-change vs cycle 0.
Consider AAGAGC, for which the binding signal in assay [1] is 0.752 ± 0.0601 fold-change vs cycle 0; in assay [2], 0.917 ± 0.0813 fold-change vs cycle 0; in assay [3], 1.02 ± 0.0502 fold-change vs cycle 0.
On the same counts, the results for AGTCAA are 1.21 ± 0.0262 fold-change vs cycle 0, 1.409 ± 0.0091 fold-change vs cycle 0 and 1.34 ± 0.0532 fold-change vs cycle 0.
The matching figures for CTACGA: 0.656 ± 0.0504 fold-change vs cycle 0, 0.762 ± 0.0209 fold-change vs cycle 0 and 0.827 ± 0.0362 fold-change vs cycle 0.
On the same counts, the results for CAACTC are 0.778 ± 0.0269 fold-change vs cycle 0, 0.92 ± 0.0298 fold-change vs cycle 0 and 0.994 ± 0.018 fold-change vs cycle 0.
Take ATTGCG: the binding signal was 0.438 ± 0.0111 fold-change vs cycle 0 in assay [1], 0.47 ± 0.0102 fold-change vs cycle 0 in assay [2] and 0.614 ± 0.0595 fold-change vs cycle 0 in assay [3].
On the same counts, the results for ATGGAC are 0.777 ± 0.0185 fold-change vs cycle 0, 0.861 ± 0.0318 fold-change vs cycle 0 and 0.938 ± 0.0184 fold-change vs cycle 0.
Regarding CACGAA, the results for the binding signal in assay [1], in assay [2] and in assay [3] were 0.608 ± 0.0441 fold-change vs cycle 0, 0.706 ± 0.0334 fold-change vs cycle 0 and 0.781 ± 0.0236 fold-change vs cycle 0, respectively.
On the same counts, the results for ATGAGG are 0.907 ± 0.0235 fold-change vs cycle 0, 1.03 ± 0.0436 fold-change vs cycle 0 and 1.06 ± 0.0374 fold-change vs cycle 0.
On the same counts, the results for GAGATC are 0.836 ± 0.059 fold-change vs cycle 0, 0.953 ± 0.0609 fold-change vs cycle 0 and 1.06 ± 0.0528 fold-change vs cycle 0.
The matching figures for AGTACA: 1.29 ± 0.0355 fold-change vs cycle 0, 1.43 ± 0.0834 fold-change vs cycle 0 and 1.35 ± 0.0882 fold-change vs cycle 0.
As to GAGTGC, the binding signal in assay [1] was 0.332 ± 0.0145 fold-change vs cycle 0; in assay [2] it was 0.398 ± 0.019 fold-change vs cycle 0; in assay [3], 0.554 ± 0.055 fold-change vs cycle 0.
The matching figures for ATGATC: 1.37 ± 0.0972 fold-change vs cycle 0, 1.46 ± 0.0896 fold-change vs cycle 0 and 1.48 ± 0.0835 fold-change vs cycle 0.
On the same counts, the results for AACGCT are 0.549 ± 0.0698 fold-change vs cycle 0, 0.603 ± 0.0229 fold-change vs cycle 0 and 0.738 ± 0.0676 fold-change vs cycle 0.
Regarding TATTCA, the binding signal in assay [1] was 2.4 ± 0.138 fold-change vs cycle 0; in assay [2], 2.03 ± 0.0979 fold-change vs cycle 0; in assay [3], 1.83 ± 0.191 fold-change vs cycle 0.
The matching figures for CCCTGA: 0.494 ± 0.0131 fold-change vs cycle 0, 0.574 ± 0.0156 fold-change vs cycle 0 and 0.665 ± 0.0261 fold-change vs cycle 0.
On the same counts, the results for CCTAAA are 1.13 ± 0.0805 fold-change vs cycle 0, 1.27 ± 0.0327 fold-change vs cycle 0 and 1.18 ± 0.0527 fold-change vs cycle 0.
On the same counts, the results for ACACAG are 0.726 ± 0.03 fold-change vs cycle 0, 0.835 ± 0.00993 fold-change vs cycle 0 and 0.877 ± 0.04 fold-change vs cycle 0.
Consider ACTATC, for which the values for the binding signal in assay [1], in assay [2] and in assay [3] were 1.35 ± 0.0436 fold-change vs cycle 0, 1.45 ± 0.0712 fold-change vs cycle 0 and 1.39 ± 0.1 fold-change vs cycle 0, respectively.
As for CGCATA, the binding signal in assay [1] stood at 0.489 ± 0.0286 fold-change vs cycle 0; in assay [2] it was 0.499 ± 0.00702 fold-change vs cycle 0; in assay [3] it was 0.636 ± 0.061 fold-change vs cycle 0.
